Reference: PubChem BioAssay AID588501 (NMMLSC, 2011)
Among all 360,000 compounds or so, about 420 (0.12%) were called active. Rule as the data show it: active = inhibition above about 30%; inconclusive = no clear call, values can overlap the other calls; inactive = below that. Many of the other results were omitted from the sample, so actives are more common in it than they were.

These compounds were tested against Lethal factor (Bacillus anthracis) (UniProt P15917) (assay: anthrax lethal factor cleavage blockers – biochemical, multiplex microsphere, MLPCN library, primary screen (AID 588501; also: plate controls were buffer without enzyme for full effect and enzyme alone for no effect)). Conditions: multiplex microsphere protease cleavage assay, LF; at 10 µM; active compounds read high.

Row | SMILES | inhibition
1 | O=C(NC1CCCC1)C(c1ccco1)N(C(=O)c1ccco1)c1ccc(F)cc1 (stereo not drawn) | -0.3% (inactive)
2 | O=C(c1ccc(F)cc1)n1c(=S)nc2ccccn21 | -9.4% (inactive)
3 | Cc1c(Br)ccc(NC(=O)COc2ccccc2C(N)=O)c1C | 0.9% (inactive)
4 | O=C(Nc1cccc(F)c1)[C@@H]1CCCN1 | 41.3% (active)
5 | COc1cc(S(=O)(=O)N2CCN=C2c2ccccc2)ccc1Cl | -0.6% (inactive)
6 | COc1ccccc1NC(=S)N1CCC(NC(=O)C23CC4CC(CC(C4)C2)C3)CC1 | -7.9% (inactive)
7 | NNc1nc2c(Cl)cccc2s1 | -1.6% (inactive)
8 | COc1ccc(CNC(=O)C(NS(=O)(=O)c2cccc3nsnc23)C(C)C)cc1 (stereo not drawn) | 0.7% (inactive)
9 | CCCc1cc(=O)[nH]c(SCc2ccc(C#N)cc2)n1 | 2.2% (inactive)
10 | CCOC(=O)C1CCCN(S(=O)(=O)c2ccc(-n3cnnn3)c(C)c2)C1 (stereo not drawn) | 2.9% (inactive)
11 | COC(=O)c1ccc(NC(=O)C23CC4CC(C2)CC(n2cnc(Cl)n2)(C4)C3)cc1 | -3.6% (inactive)
12 | OCC1(Cc2ccccc2C(F)(F)F)CCN(Cc2cccc3cnccc23)CC1 | -3.3% (inactive)
13 | CS(=O)(=O)N(CC(=O)N1CCOCC1)c1cccc(Cl)c1Cl | -5.7% (inactive)
14 | CC(=O)Nc1ccc(NC(=O)c2ccc3c(c2)C(=O)N(c2ccccc2C)C3=O)cc1 | 0.3% (inactive)
15 | O=C(COC(=O)CNC(=O)C1CCCCC1)Nc1cccc(F)c1 | -8.5% (inactive)
16 | CCOCC(=O)NCc1ccc2c(c1)cc(C)n2C | -2.3% (inactive)
17 | CC(C)NC(=O)COCc1cc(-c2ccc3c(c2)OCO3)on1 | -4.5% (inactive)
18 | O=C1N[C@@H](Cc2ccccc2)C(=O)N2[C@@H]3N(S(=O)(=O)c4ccc(F)cc4)c4ccccc4[C@]3(Br)C[C@@H]12 | -0.7% (inactive)
19 | COC(=O)Cc1ccc(N(Cc2ccccc2F)S(=O)(=O)c2ccc(Br)cc2)cc1 | -0.1% (inactive)
20 | CC1(c2ccc(Cl)cc2)NC(=O)N(CC(=O)c2ccc3c(c2)OCO3)C1=O (stereo not drawn) | -2.8% (inactive)
21 | CN(C(=O)c1cccc(NC(=O)Cc2cccc([N+](=O)[O-])c2)c1)C1CCCCC1 | 2.5% (inactive)
22 | OC(c1ccc(Cl)cc1)C(CN1CCOCC1)c1ccccc1 (stereo not drawn) | 40.7% (active)

Row | SMILES | inhibition
23 | Fc1ccccc1OCCCCn1cncn1 | 7.4% (inactive)
24 | O=C(CC(c1ccccc1)c1cc(Cl)ccc1O)NCCN1CCOCC1 (stereo not drawn) | -5.6% (inactive)
25 | CN1/C(=c2/s/c(=C3/C(=O)N(c4ccccc4)NC3=Nc3ccccc3)n(C)c2=O)C(C)(C)c2ccccc21 | -14.6% (inactive)
26 | CCc1ccccc1NC(=O)CSc1nnc(CCNC(=O)OC(C)(C)C)o1 | -3.1% (inactive)
27 | O=c1oc2ccccc2c(CNc2ccccc2)c1[N+](=O)[O-] | 7.9% (inactive)
28 | COc1ccc2[nH]c(=O)c(C3c4cc(OC)c(OC)cc4CCN3C(=O)c3ccco3)cc2c1 (stereo not drawn) | -1.5% (inactive)
29 | Cc1ccc2cc(CCNC(=O)c3c(-c4ccccc4Cl)noc3C)c(=O)[nH]c2c1 | -10.3% (inactive)
30 | O=C(NCc1ccccc1Cl)NC(=O)c1csc([N+](=O)[O-])c1 | -4.7% (inactive)
31 | COc1ccc(C2=NS(=O)(=O)N(C)C(C(=O)N3CCCCC3)=C2)cc1 | -0.5% (inactive)
32 | CCN(CC(=O)Nc1ccccc1C(F)(F)F)C(=O)CSCc1c(C)noc1C | 2.2% (inactive)
33 | O=C(CCNC(=O)c1ccc([N+](=O)[O-])cc1)Nc1ccccc1N1CCOCC1 | 3.7% (inactive)
34 | COc1ccccc1OCCC(=O)OCC(=O)NCc1ccccc1 | -1.1% (inactive)
35 | CC(=O)c1nn(-c2ccc(C)cc2)cc1C(=O)c1cccc(Br)c1 | -8.2% (inactive)
36 | O=C(C[n+]1cc(Br)cc2ccccc21)c1ccc(F)cc1 | 36.5% (active)
37 | CCC(=O)Nc1cccc(NC(=O)CSc2nnnn2C2CCCC2)c1 | 3.1% (inactive)
38 | CCC1CCc2c(sc(NC(C)=O)c2C#N)C1 (stereo not drawn) | 2.5% (inactive)
39 | OC(c1ccccc1)C(CN1CCOCC1)c1ccccc1 (stereo not drawn) | -9.8% (inactive)
40 | O=[N+]([O-])c1ccc(NC(=S)N2CCN(c3ccccn3)CC2)cc1 | 1.1% (inactive)
41 | CCN(CC)C(=O)C1=C(C)N(Cc2ccc(OC)cc2)C(=O)C(CC(=O)NCCCCc2ccccc2)C1 (stereo not drawn) | -3.9% (inactive)
42 | CC(=O)NCCC(=O)Nc1cc(S(=O)(=O)N2CCCCC2)ccc1Oc1cccc(C)c1 | -3.6% (inactive)
43 | COC(=O)c1ccc2nc(-c3ccc(C)cc3)c(Cc3ccc(OC)cc3C)n2c1 | 2.1% (inactive)
44 | C=CCNC(=O)/C=C/c1ccc(C(C)C)cc1 | -1.4% (inactive)

Row | SMILES | inhibition
45 | Cc1cc(Br)ccc1NC(=O)CN(C)C(=O)CN1C(=O)NC2(CCCC2)C1=O | 1.3% (inactive)
46 | CN1C(=O)/C(=C\c2ccc(-c3ccccc3)o2)SC1=S | 30.1% (active)
47 | COCc1cc(=O)[nH]c(SC)n1 | 45% (active)
48 | CNC[C@H]1Oc2c(NC(=O)C3CCCCC3)cccc2C(=O)N([C@H](C)CO)C[C@@H]1C | -2.2% (inactive)
49 | C=C1C(=O)[C@]23C[C@H]1CCC2[C@@]1(C)C(C[C@@H]3O)[C@](C)(C(=O)O)CC[C@@H]1O (stereo partly drawn) | 6% (inactive)
50 | O=C(c1ccc(Cl)cc1)N1N=C(c2ccccn2)CC1(O)C(F)(F)F (stereo not drawn) | -6.7% (inactive)
51 | CCc1nc2ccc(C(=O)NC3CCN(Cc4ccccc4)CC3)cn2c1N(C)CCN1CCOCC1 | -2.5% (inactive)
52 | Clc1ccc(Cn2ncc3c(NCc4cccnc4)ncnc32)cc1 | -6.4% (inactive)
53 | O=C(COc1ccc(S(=O)(=O)N2CCCC2)cc1[N+](=O)[O-])N1CCCCC1 | -2.5% (inactive)
54 | COc1ccc(-c2nc3ccccc3n2CCC(C)C)cc1OC | 0.7% (inactive)
55 | CNC(=O)c1c(NC(NC(=O)c2ccco2)C(=O)c2ccc(Cl)cc2)sc2c1CCCC2 (stereo not drawn) | -4.6% (inactive)
56 | COCCNC(=O)C(c1ccc(O)cc1)N(C(=O)CCC(=O)Nc1nccs1)c1ccc(C)cc1 (stereo not drawn) | -7% (inactive)
57 | Oc1ccccc1N1CCN(C(=S)NCc2ccccc2)CC1 | -2.2% (inactive)
58 | COc1ccc(N2CCN(C(=O)c3ccccc3NC(=O)C3=C(C)OCCS3)CC2)cc1 | 1.2% (inactive)
59 | CC(C)[C@@H](NC(=O)OC(C)(C)C)C(=O)NCC1CCC(C(=O)N[C@@H](Cc2ccccc2)C(=O)O)CC1 (stereo partly drawn) | 9% (inactive)
60 | CCOC1=C2[C@H]([C@H]3C(=O)N(c4ccccc4)C(=O)[C@H]3C1)[C@@H](c1ccccc1)N(S(=O)(=O)c1ccc(C)cc1)[C@H]2c1ccccc1 | 4.4% (inactive)
61 | NC1=NC(=O)C(Cc2cccc(Cl)c2Cl)S1 (stereo not drawn) | -6.2% (inactive)
62 | COc1ccc(Br)cc1CN(C)CC(=O)Nc1cc(Cl)cc(Cl)c1 | -3.4% (inactive)
63 | Cc1ccccc1N1CCN(C2CCCN(C(=O)c3ocnc3C)C2)CC1 (stereo not drawn) | -3.3% (inactive)
64 | C/C=C/C(=O)Nc1nnc(C(C)C)s1 | -0.2% (inactive)
65 | CCn1c(CNC(=O)c2cc(OC)c(OC)c(OC)c2)cc2cc(C)ccc21 | -7.8% (inactive)
66 | Cc1ccc(NC(=O)C2CCN(S(=O)(=O)c3ccc4c(c3)NC(=O)CO4)CC2)cc1C | 1.3% (inactive)

Row | SMILES | inhibition
67 | COC(=O)[C@H]1Cc2cnoc2C[C@]1(C)C(=O)O | 4.2% (inactive)
68 | O=C(NCc1ccccc1)C1C(=O)N(Cc2ccccc2)C(=O)C1C1(O)CCCC1 (stereo not drawn) | 1.3% (inactive)
69 | O=S(=O)(NC1CCCC1)c1ccc(-n2cnnn2)cc1 | -2% (inactive)
70 | NS(=O)(=O)c1ccc(-c2ccc(/C=C3\SC(=O)NC3=O)o2)cc1 | -4.1% (inactive)
71 | CN(CC(=O)NCCc1ccccc1)S(=O)(=O)c1cnc[nH]1 | -0.9% (inactive)
72 | COc1ccc(Br)cc1CNCCc1cccc(Cl)c1 | 43.6% (active)
73 | CN(C)c1ccc(/C=C2\CC3C4CC=C5CC(O)CCC5(C)C4CCC3(C)C2=O)cc1 (stereo not drawn) | 3.3% (inactive)
74 | COc1ccc(-c2[nH][nH]c(=O)c2NC(=O)c2ccc([N+](=O)[O-])cc2)cc1 | 6.4% (inactive)
75 | COc1cc(NC(=O)CSc2nnc3ccc(-c4ccncc4)nn23)cc(OC)c1 | -3.6% (inactive)
76 | CC(C)N(C(=O)Cn1cc(SCC(=O)N2CCCC2)c2ccccc21)C(C)C | -0.2% (inactive)
77 | CCOc1cc(/C=C(/C#N)c2ccc(Cl)cc2)cc(Cl)c1OCC(=O)O | 2.5% (inactive)
78 | O=C(NCc1ccncc1)C(=O)NCC1OCCN1S(=O)(=O)c1ccc(Br)cc1 (stereo not drawn) | -6.7% (inactive)
79 | Cc1ccc(C(=O)O)cc1-c1ccc(/C=C2\SC(=O)N(CC(=O)Nc3ccc4c(c3)OCO4)C2=O)o1 | -2.8% (inactive)
80 | COc1ccccc1C(=O)Nc1ccnn1C1CCN(C(=O)C(C)(C)C)CC1 | -1.9% (inactive)
81 | CCOC(=O)c1ccc(NC(=S)N2CCN(c3ccccn3)CC2)cc1 | -15.7% (inactive)
82 | CCCCC(CC)CNCc1cccn1CCN1CCOCC1 (stereo not drawn) | 9% (inactive)
83 | O=C(CN1CCN(c2ccccc2O)CC1)NC(=O)NCc1ccccc1 | 50.8% (active)
84 | CN1CCc2nc(SC(C(=O)O)c3ccccc3)c(C#N)c(-c3cccs3)c2C1 (stereo not drawn) | -13.7% (inactive)
85 | O=C(COc1ccc(Cl)cc1)NCc1nnc(SCC(=O)NCC2CCCO2)o1 (stereo not drawn) | -1% (inactive)
86 | CCc1ccc(NC(=O)CS(=O)CC(=O)NCCCc2ccccc2)cc1 (stereo not drawn) | -1.4% (inactive)
87 | O=[N+]([O-])c1ccc(C(S(=O)(=O)Cc2ccccc2)S(=O)(=O)Cc2ccccc2)cc1 | -1.4% (inactive)
88 | COc1cc(C(=O)NCc2ccc3c(c2)cc(C)n3C)cc(OC)c1OC | 34.6% (active)

Row | SMILES | inhibition
89 | CCCCNc1ccc(C(=O)Nc2cccc(C)n2)cc1[N+](=O)[O-] | -4.4% (inactive)
90 | O=S(=O)(Nc1cccc(-n2cnnn2)c1)c1cnc(Cl)c(Cl)c1 | 1.8% (inactive)
91 | COc1ccc(OCC(=O)NCCc2ccc(S(N)(=O)=O)cc2)cc1 | -1.2% (inactive)
92 | Cc1ccc(-c2csc(N3CCN(c4cc5c(cc4Cl)nc(-c4ccncc4)n5CCOCCO)CC3)n2)cc1 | -0.9% (inactive)
93 | Cc1cc2nc(SCCN3CCOCC3)[nH]c2cc1C | 7.8% (inactive)
94 | CCOC(=O)[C@H]1[C@H]2COc3ccc(C)cc3[C@@H]2N2C(=O)CN(Cc3ccc(F)cc3)C(=O)[C@@]12C | -3.6% (inactive)
95 | NC1=NC(=O)S/C1=C\c1ccc(O)cc1 | -0.1% (inactive)
96 | Cc1ccc(CSCC2Nc3ccc(C(=O)N4CCN(c5ccc(F)cc5)CC4)cc3NC2=O)cc1 (stereo not drawn) | -0.9% (inactive)
97 | Cc1cc(S(=O)(=O)NC2CCCC2)ccc1-n1cnnn1 | 35.6% (active)
98 | COc1ccc(NC(=O)c2cn(CCC#N)nc2-c2ccc([N+](=O)[O-])cc2)cc1 | -4.4% (inactive)
99 | COCCn1nnnc1CN1CCC(NC(=O)Nc2cccc(OC)c2)CC1 | 0.1% (inactive)
100 | COc1cc(OC)cc(-c2c(-c3cccs3)c3cc(-c4ccc(OC)cc4F)ccc3n2C)c1 | -3.2% (inactive)
101 | O=C(Nc1cccc(F)c1)NC1CCCc2ccccc21 (stereo not drawn) | 0.6% (inactive)
102 | CC1=NNC(=O)C1CCC(=O)N/N=C\c1ccc(Cl)c(Cl)c1 (stereo not drawn) | -7.6% (inactive)
103 | COc1ccc(NC(=S)N2CCc3cc(OC)c(OC)cc3C2)cc1 | -2.2% (inactive)
104 | CC1(C(=O)NS(=O)(=O)Cc2cccc(Cl)c2)CCN1C(=O)Cc1ccc(Cl)cc1Cl (stereo not drawn) | -5.7% (inactive)
105 | CCCCC(NS(=O)(=O)c1ccc(C)cc1)C(=O)Oc1ccc2c3c(c(=O)oc2c1)CCC3 (stereo not drawn) | -6.2% (inactive)
106 | O=C1NC[C@H](CCCCN2C[C@H](Cc3ccc(O)cc3)N(CCc3ccccc3)C(=O)C2=O)N(CCc2ccccc2)C1=O | -11.9% (inactive)
107 | C=CC[C@H](CC(=O)OC(C)(C)C)C(=O)OC[C@H]1CCCN1C(=O)[C@H](CC=C)CC(=O)N(CCO)Cc1ccccc1 | 1.8% (inactive)
108 | CCn1c(CSc2nncn2-c2ccc(OC)cc2)nc2cc(S(=O)(=O)N(C)C)ccc21 | -15% (inactive)
